# Test results taken from PubChem BioAssay.
# Unmarked numbers belong to inactive results.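 The calls were made as follows: active = inhibition at or above 50% relative to wild type and mutant plate controls; inactive = inhibition below 50%.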
# Assay: loss of swimming-algae plug formation – whole organism, Chlamydomonas reinhardtii, WT vs cilia-less mutant, absorbance, 96-well, primary screen (AID 463189);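 also: 0% = wild type cc124 cells in DMSO and 100% = ciliumless bld1 mutant cells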
# Details: Chlamydomonas reinhardtii gravitaxis, OD600 absorbance, 2 days; at 10 µM; stronger effect = higher value
row,SMILES,inhibition
1,Cc1cc(C)n(S(=O)(=O)/C=C/c2ccccc2)n1,25.5%
2,N#Cc1nc(-c2ccc(F)cc2)oc1N1CCCC1,-3.17%
3,CCOC(=O)c1[nH]c2ccc(C)cc2c1N=CN(CC)CC,-5%
4,Cn1c(NCCCO)nc2c1c(=O)n(Cc1ccccc1F)c(=O)n2C,7.04%
5,C=CCOc1ccc(/C(O)=C2/C(=O)C(=O)N(CCCN3CCOCC3)C2c2ccc(OC)cc2)cc1 (stereo unspecified),25.3%
6,CCOc1ccc2c(c1)n([O-])c1c([n+]2=O)CCCC1,32.8%
7,CCCC(=O)N1CCc2[nH]c3ccccc3c2C1,-3.97%
8,CCN(CC)c1nc(N2CCOCC2)c(C#N)c2c1CN(C)CC2,43.3%
9,CN1C(=O)C2(c3ccccc31)C1CCCC=C1C(C#N)=C(N)C2(C#N)C#N (stereo unspecified),4.14%
10,Cc1sc(-n2c(C)ccc2C)c(C#N)c1C,-3.1%
11,CCN(CC)CCN1C(=O)C(O)=C(C(C)=O)C1c1ccc(OC)c(OC)c1 (stereo unspecified),2.41%
12,CCOC(=O)C(C(=O)OCC)N(C#N)c1nc(SC)nc(N(C)C)n1,-15.2%
13,CCSc1nnc(NC(=O)C(C)(C(F)(F)F)C(F)(F)F)s1,2.14%
14,CC(C)=CCC(C)(C)CNC(=O)NC1CCCCC1,19.5%
15,CCCOC(=O)CSC1=C(C#N)C(c2ccc3c(c2)OCO3)CC(=O)N1 (stereo unspecified),6.85%
16,COc1ccc(N2CC(=O)N(c3ccc(OC)c(OC)c3)CC2=O)cc1OC,18.5%
